eIF4H inh: inhibitors of RNA binding by human eIF4H; Q15056; eIF4H fluorescence polarization binding assay; inhibition, % at 35 µM; hit rate 0.94% among 290,000; AID 2012;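 further: calls also rest on retests at 20 µM and on dose response follow-up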
MLLE-PAM2 inh: blocks PAM2 peptide binding to the PABP1 MLLE domain. P11940. GST-MLLE / FITC-PAM2 fluorescence polarization. inhibition, % at 20 µM. hit rate 0.36% among 360,000. AID 588489; in the data active means inhibition above about 35%, passing the limit was not always enough
Target sequence (P11940 whole entry, looked up, the tested form may be a part): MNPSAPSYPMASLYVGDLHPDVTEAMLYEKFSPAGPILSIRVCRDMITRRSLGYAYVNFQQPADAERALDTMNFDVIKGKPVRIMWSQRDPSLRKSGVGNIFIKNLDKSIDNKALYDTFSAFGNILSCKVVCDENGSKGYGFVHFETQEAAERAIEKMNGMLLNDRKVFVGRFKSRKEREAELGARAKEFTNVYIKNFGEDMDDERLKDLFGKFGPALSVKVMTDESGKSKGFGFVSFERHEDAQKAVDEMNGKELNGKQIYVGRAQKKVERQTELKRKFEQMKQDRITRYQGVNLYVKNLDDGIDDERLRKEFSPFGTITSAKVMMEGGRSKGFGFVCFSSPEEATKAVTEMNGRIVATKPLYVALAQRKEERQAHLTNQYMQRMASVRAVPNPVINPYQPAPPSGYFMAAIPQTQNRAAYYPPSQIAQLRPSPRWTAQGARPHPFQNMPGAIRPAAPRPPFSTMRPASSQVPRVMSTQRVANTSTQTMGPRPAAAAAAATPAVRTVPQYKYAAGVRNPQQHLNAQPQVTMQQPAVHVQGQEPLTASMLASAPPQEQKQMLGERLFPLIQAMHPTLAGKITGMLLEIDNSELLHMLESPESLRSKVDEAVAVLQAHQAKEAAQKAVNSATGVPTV
PERK inh: blocks human PERK kinase | Q9NZJ5 | CHO PERK-DD fusion, SEAP luminescence translation reporter | inhibition, % at 5.6 µM | hit rate 0.17% among 220,000;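 active means inhibition above the mean inhibition of all tested compounds plus 3 SD, set separately per screening campaign, cut at about 2.9% in these data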;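 further: PERK kinase domain activated by AP20187 dimerizer at 100 nM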
eIF4E-4G inh: eIF4E/eIF4G interaction inhibition in translation initiation; TR-FRET eIF4E-eIF4GI(517-606) binding, 2 h; inhibition, % at 21.7 µM; hit rate 0.37% among 220,000; AID 782;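 active means inhibition above about 30%, limit read from the data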
PABP FP inh: PABP-poly(A) binding inhibition; inhibition, % at 35 µM; P11940; hit rate 1% among 290,000; AID 2014; PABP-poly(A) RNA binding, fluorescence polarization;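 further: calls also rest on retests at 20 µM and on dose response follow-up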
Numbers stand for hits; – = inactive; ? = inconclusive; · = not tested or not shown; + = active, no number. Sampled rows, rich in hits. Any-hit rate of the full collection: about 1.6%. Unless noted, how the calls were made is not given here.

SMILES	eIF4H inh	MLLE-PAM2 inh	PERK inh	eIF4E-4G inh	PABP FP inh
O=C(Nc1ccc(S(=O)(=O)Nc2ncccn2)cc1)c1ccccc1Br	–	–	·	·	–
N=c1c(C(=O)NCc2ccco2)cc2c(=O)n3ccccc3nc2n1Cc1ccc(Cl)cc1	–	–	–	·	–
Cc1cc(C)n2cc(CSc3nnc(N)s3)nc2n1	–	40	–	–	–
CCCCn1c(-c2cccnc2)nc2cc3[nH]c(=O)c(C(C)C)nc3cc21	–	–	·	·	36
O=C(O)c1ccc2c(c1)CCCN2	52	–	–	–	63
CC1=NOC(=O)/C1=C\c1ccc(-c2ccc(Cl)cc2Cl)o1	55	–	–	–	–
O=C(NC(=S)Nc1cccc(O)c1)c1cncc(Br)c1	·	42	·	·	·
C/C(O)=c1/c(=O)nc2cccc3c2=c1c1ccccc1c3=O	?	47	·	·	?
COCCn1c(C)cc(C(=O)COC(=O)C2CC(=O)N(CCc3ccc(OC)c(OC)c3)C2)c1C (stereo not drawn)	·	–	·	·	·
Cc1nc(SCC(=O)N2CCCC2=O)c2c(C)c(C)sc2n1	·	–	·	·	·
CCN(C(=O)COC(=O)c1cccc(S(=O)(=O)N2CCOCC2)c1)C1CCS(=O)(=O)C1 (stereo not drawn)	·	–	·	·	·
CSc1ncccc1C(=O)NCC(c1cccs1)N1CCOCC1 (stereo not drawn)	·	–	·	·	·
COc1ccc(C)cc1S(=O)(=O)N(CC(=O)Nc1cccc([N+](=O)[O-])c1)c1cc(C)cc(C)c1	–	–	–	–	–
CC(=O)Nc1ccc(SCC(=O)NC(=O)c2ccc(S(=O)(=O)N(C)C)cc2)cc1	·	40	·	·	·
COC(=O)/C(=C/c1ccco1)NC(=O)c1ccccc1	–	–	–	–	–
C=C(C)CN1C(=O)c2ccccc2C1=O	–	–	–	–	2.9
CN(CC(=O)Nc1ccc(F)cc1)C(=O)COC(=O)c1nc(Cl)ccc1Cl	·	–	·	·	·
COc1ccc(CCNCC(=O)Nc2ccc(C)c(S(=O)(=O)N(C)C)c2)cc1	+	–	–	–	68.5
CC(NC(=O)CSc1n[nH]c(=O)[nH]c1=O)C1CC2CCC1C2 (stereo not drawn)	–	–	–	–	–
COc1ccccc1NC(=O)N(C)C[C@H]1Oc2ncc(Br)cc2C(=O)N([C@H](C)CO)C[C@H]1C	·	–	·	·	·
O=c1[nH]cc(N(CCO)CCO)c(=O)[nH]1	–	–	–	94	–
C=CCSc1nnc2c(n1)OC(c1c(C)[nH]n(-c3ccccc3)c1=O)Nc1ccccc1-2 (stereo not drawn)	?	–	–	–	85
O=C(Oc1ccc2c(c1)OCO2)c1cc2c(s1)CCC2	98.5	–	–	–	55.2
CC(C)(C)c1ccc(C(=O)Nc2ccc(S(N)(=O)=O)cc2)cc1	62	–	–	–	15
COCCCn1c(=N)c(C(=O)NCc2ccc3c(c2)OCO3)cc2c(=O)n3ccccc3nc21	–	–	–	–	–
SMILES	eIF4H inh	MLLE-PAM2 inh	PERK inh	eIF4E-4G inh	PABP FP inh
Cc1ccc(/C=N/c2sc3c(c2C(N)=O)CCCC3)o1	74	–	–	–	–
Cc1c(C(=O)N2CCCCC2C)sc2nc3n(c(=O)c12)CCC3 (stereo not drawn)	–	–	·	·	–
O=C(O)C1C2C=CC3(CN(Cc4ccco4)C(=O)C13)O2 (stereo not drawn)	84.1	–	–	–	–
CC(=O)Oc1ccc(C(=O)Nc2ccc(S(=O)(=O)NCC3CCCO3)cc2)cc1 (stereo not drawn)	–	–	·	·	–
O=c1[nH]c(/C=C\c2cccc(O)c2)nc(O)c1[N+](=O)[O-]	–	–	·	·	–
CCOc1ccc(NCc2cc3cc(OC)ccc3[nH]c2=O)cc1	35	–	–	–	57
CCOC(=O)c1ccc2nc(C)c(CC)c(Cl)c2c1	–	–	–	–	–
CC1CCCC(C)N1C(=O)/C=C/c1ccc(S(=O)(=O)N2CCOCC2)cc1 (stereo not drawn)	·	–	·	·	·
Nc1ccc(C(=O)N/N=C/c2cn(Cc3ccc(F)cc3)c3ccccc23)cc1	–	–	·	·	–
COc1ccc(CNc2ccc(S(N)(=O)=O)cc2)cc1	–	57	–	–	–
Clc1ccc(/C=N/c2c(-c3ccco3)nc3ccccn23)cc1	128	39	–	–	120
CCOC(=O)Cc1csc(NC(=O)c2sc3nc4ccc(CC)cc4cc3c2N)n1	–	–	–	–	–
COc1ccc(OC)c(NC(=O)C(C#N)=Cc2ccco2)c1	·	–	·	·	·

Screening results (PubChem BioAssay)
